Abeta rescue – qHTS for compounds that reverse cellular toxicity of Amyloid beta (A-beta) peptide in yeast: Primary Screen. 0.063% of 410,000 active. yeast expressing A-beta42, growth rescue, OD600, 48 h; response scale: 0% DMSO, 100% iron-clioquinol control. Potency, µM (doses to about 46.1 µM), actives largely listed as activators; note: nearly all actives have a fitted effect of over 55% in size
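Growth rescue measured by 600 nm absorbance after 48 h yeast culture at 30 C with compound. Values normalized between DMSO and an equimolar ferric chloride plus clioquinol control.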
TDP-43 yeast inh – qHTS of TDP-43 Inhibitors; Potency, µM (titrated, usually from 46.1 µM), most hits filed as activators; 1.8% of 410,000 active; TDP-43 expressing yeast growth rescue, BacTiter-Glo, 24 h; note: nearly all actives have a fitted effect of over 50% in size
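Yeast expressing TDP-43 (pregrown in raffinose, seeded at OD600=0.02 in galactose medium) exposed to compounds 24 hr at 30 deg C. Growth read by BacTiter-Glo luminescence; rescue of toxicity appears as increased signal.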
aSyn yeast inh – qHTS of alpha-syn Inhibitors; Potency, µM (highest dose often 46.1 µM), usual class: activators; 0.14% of 370,000 active; Yeast expressing alpha-synuclein, growth rescue, BacTiter-Glo, 24 h; note: nearly all actives have a fitted effect of over 65% in size
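Rescue of yeast growth: cells expressing toxic alpha-synuclein, induced in galactose at OD600 0.02, incubated with compound 24 h at 30 C. ATP luminescence quantified growth; inhibitors of toxicity appear as activators.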
FUS suppressor – qHTS for Suppressors of FUS Proteinopathy: Primary screen using FUS-linked yeast assay; Potency, µM (series often up to 76.6 µM), most hits filed as activators; 0.24% of 390,000 active; S. cerevisiae FUS-expressing, growth rescue, OD600, 24 h; AID 1347120, 2019; note: nearly all actives have a fitted effect of over 55% in size
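Galactose (2%) drives FUS expression in yeast precultured in raffinose; seeding density OD 0.005. Test compounds incubated 24hr at 30C and 99% humidity before absorbance at 600 nm was measured.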
Numbers stand for hits; – = inactive; ? = inconclusive; · = not tested or not shown; [ ] = another dose, or the depositor's remark. Compounds with a hit are over-represented: about 2.1% of the library has one in this group of screens. Calls come from the whole dose curve; as a rule, active = well fitted curve in the direction sought with a large enough effect; inconclusive = small, poorly fitted or top-dose-only effect, or another doubt; inactive = no such curve, though single readings can be large; an effect the other way counts as inactive or inconclusive.

SMILES	Abeta rescue	TDP-43 yeast inh	aSyn yeast inh	FUS suppressor
CCN(CC(=O)Nc1ccc(NC(C)=O)cc1)C(=O)C1CC1	–	–	–	–
CC(C)OC(=O)c1cc2c(ccn2C)n1CC(=O)N(Cc1ccccc1)c1ccccc1	–	–	–	–
CCOc1ccc(C(=O)Oc2cc(C)[nH]c(=O)c2[N+](=O)[O-])cc1	–	?	–	–
c1csc(CNc2ncnc3sccc23)c1	–	14µM	–	–
CCOC(=O)c1cnc2c(OC)cccc2c1N1CCN(c2ccccc2F)CC1	–	11µM	·	–
O=C(CSCc1ccc(F)cc1)Nc1nc2c(s1)CCCC2	–	14µM	–	–
FC(F)(F)c1cccc(NC(=S)NCC2COc3ccccc3O2)c1 (configuration not stated)	–	35.5µM	–	–
O=[N+]([O-])c1cc([N+](=O)[O-])c2oc(-c3ccccc3)c(Br)c2c1O	–	–	–	–
COc1ccc(/C=C/C(=O)c2ccc(O)cc2)cc1	–	?	–	–
Cc1ccc(Nc2nc3ccccc3s2)c(C)c1	–	25µM	–	–
Cc1nc(-c2cccc(NC(=O)c3ccc(Br)o3)c2)cs1	–	11µM	–	–
Cc1ccc(C(=O)c2cn(Cc3cccc(C)c3)c3nc(C)ccc3c2=O)cc1	–	20µM	·	–
Cc1ccc2nc(-c3ccco3)c(Cc3ccccc3)n2c1	–	–	–	–
Cc1cc(C)c(OCC(=O)Nc2cccc(-c3nc4ncccc4o3)c2)c(Br)c1	–	–	·	–
Cc1cccc(-n2nc([N+](=O)[O-])c(=NCc3cccnc3)n2O)c1	–	?	–	–
Cc1cc(Cl)cc(Cl)c1OCC(=O)NCc1ccco1	–	14µM	–	–
Nc1nc2ccc(OC(F)(F)F)cc2s1	–	13µM	·	–
Cc1ccc(NC(=O)c2ccc(Cn3cc(Br)cn3)o2)cc1	–	16µM	–	–
COc1ccc(S(=O)(=O)Nc2cccc3c2O[C@H](CN(C)S(=O)(=O)c2ccccc2)[C@@H](C)CN([C@H](C)CO)C3=O)cc1	–	–	–	16µM
Cc1cccc(CSCCNC(=O)CSCc2ccc([N+](=O)[O-])cc2)c1	–	17.8µM	–	–
COc1ccc(-c2csc(NC(=O)CSCc3c(C)noc3C)n2)c(OC)c1	–	16µM	–	–
Cc1ccc(C(=O)CCC(=O)OCC(=O)Nc2cc(S(=O)(=O)N(C)C)ccc2C)cc1	–	–	–	–
COc1ccc(C)c(NC(=O)C2CC(=O)NC3=C2C(=O)CCC3)c1 (configuration not stated)	–	–	–	–
COc1ccc(C(C)(NC(C)=O)c2nc(-c3cccnc3)cs2)cc1 (configuration not stated)	–	?	–	–
COc1cc(C2C(C(=O)c3cc4ccccc4o3)=C(O)C(=O)N2CCN2CCOCC2)ccc1OCCC(C)C (configuration not stated)	–	–	–	28µM
SMILES	Abeta rescue	TDP-43 yeast inh	aSyn yeast inh	FUS suppressor
COc1cc(CNn2c(C)n[nH]c2=S)cc(Cl)c1OCc1ccc(F)cc1	–	–	–	–
C[C@H](CO)N1C[C@H](C)[C@@H](CN(C)C(=O)Nc2ccc(C(F)(F)F)cc2)Oc2c(NC(=O)Nc3ccc4c(c3)OCO4)cccc2C1=O	–	–	–	?
COc1ccc(-c2nnc(SCC(=O)Nc3ccccc3OC)o2)cc1	–	?	–	–
COc1ccc2c(c1)CC/C(=C/c1ccccn1)C2=O	–	?	–	–
O=C(O)c1cc(N/N=C/c2ccc(-c3ccccc3)cc2)ccc1Cl	–	35µM	–	–
O=[N+]([O-])c1ccc(Sc2nccn2Cc2ccccc2)cc1	–	–	–	–
O=C(CN1CC[n+]2c(-c3cccs3)csc21)c1ccc(-c2ccccc2)cc1	–	3.5µM	–	–
CC(C)(C)c1cc(NS(=O)(=O)c2ccc3c(c2)OCCO3)on1	?	12.6µM	–	–
COC(=O)c1ccc(/C=C(\C#N)C(=O)NC(C)c2ccccc2)cc1 (configuration not stated)	–	13µM	?	–
Nc1ccn(-c2ccccc2)c(=O)c1	–	–	–	–
COc1ccc(-c2nc(C)c(CCNC(=O)c3ccccc3Br)s2)cc1OC	–	11µM	·	–
C=CCNC(=S)N/N=C/c1cn(C)c2ccccc12	?	20µM	–	–
Cc1ccc(-n2ncc(C(=O)Nc3ccc4c(c3)OCCO4)c2C2CCN(C(=O)OC(C)(C)C)CC2)cc1	–	–	·	–
COc1cccc(NC(=O)C(Cc2ccccc2)n2cccc2)c1 (configuration not stated)	–	13µM	–	–
Cc1ccc(C)c(NC(=O)N2CCc3ccccc3C2)c1	–	20µM	–	–
COc1ccccc1Nc1nc(-c2cccs2)cs1	–	?	–	–
CC(C)c1ccccc1OCCNC(=O)c1cncc(Br)c1	–	20µM	–	–
Cc1ccccc1Cn1c(C)c(C(=O)NCc2ccc(Cl)c(Cl)c2)sc1=O	–	–	–	–
Cc1c(Cl)cccc1NS(=O)(=O)c1ccc(NS(=O)(=O)c2ccc3c(c2)OCCO3)cc1	–	–	·	22µM
COc1ccc(/C=C2/C(=O)ON=C2C)cc1Br	–	–	–	–
C=CCNC(=S)N/N=C/c1ccc(C(C)(C)C)cc1	7.94µM	–[0.397 µM]	–	–
Cc1ccc(Nc2nc(-c3ccccc3)nc3ccccc23)cc1	–	13µM	–	–
CCOc1ccccc1NC(=O)COC(=O)COc1c(Cl)cc(Cl)c2ccc(C)nc12	–	–	–	–
COc1ccc(N2C(=O)CC(NNc3nc4ccccc4s3)C2=O)cc1 (configuration not stated)	–	–[1.82 µM]	–	–
O=C(Cn1cc(COc2ccc(C(=O)c3ccccc3)cc2)nn1)c1ccc(O)cc1	–	?	–	–
SMILES	Abeta rescue	TDP-43 yeast inh	aSyn yeast inh	FUS suppressor
Cc1nc2cc(C(=O)NCCC3=CCCCC3)ccc2n1-c1ccc(Br)cc1	–	?	·	25µM
COc1ccc(C(=O)C[C@@H]2OC[C@H](C)N2S(=O)(=O)c2ccc(C)cc2)cc1OC	–	–	–	–
Cc1ccc(NC(=O)c2ccc(CN3CC(=O)N4CCCCC4C3=O)cc2)c(C)c1 (configuration not stated)	–	–	–	–
COc1ccc(OCC(=O)Nc2cccc3cccnc23)cc1	–	13µM	·	–
CCOc1ccc(C(=O)Nc2ccc(N3CCCC3)cc2)cc1	–	–	–	35µM
CCn1c(SCC(=O)Nc2nc(-c3ccccc3)cs2)nnc1-c1ccccc1O	–	20µM	–	–

Compound activity as filed in PubChem.
